Bioassay records (PubChem BioAssay)
The list is not random: actives were taken first. Their share in the collection is about 2.5%.
AF4-AF9 inh = inhibitors of AF4 peptide binding to AF9, primary screen, biochemical, AlphaScreen, biotin-AF4 peptide, FLAG-AF9, single point. 350,000 tested, 0.47% active. Protein AF-9 (Homo sapiens), P42568. inhibition, % at 10 µM;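 active = every replicate reaching a set inhibition limit, whatever the replicate mean, cut at about 25% in these data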;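 also: 0% = plate neutral control median and 100% = total signal loss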
RAD52 inh = RAD52 DNA annealing inhibitors, primary screen, biochemical, FRET, single point, set 2; DNA repair protein RAD52 homolog (Homo sapiens), P43351; inhibition, % at 18.7 µM; AID 651710, 2012; 360,000 tested, 0.46% active; recombinant RAD52 DNA annealing, FRET fluorescence;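 active = every replicate showing at least 50% inhibition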
Target sequence (P43351 whole entry, looked up): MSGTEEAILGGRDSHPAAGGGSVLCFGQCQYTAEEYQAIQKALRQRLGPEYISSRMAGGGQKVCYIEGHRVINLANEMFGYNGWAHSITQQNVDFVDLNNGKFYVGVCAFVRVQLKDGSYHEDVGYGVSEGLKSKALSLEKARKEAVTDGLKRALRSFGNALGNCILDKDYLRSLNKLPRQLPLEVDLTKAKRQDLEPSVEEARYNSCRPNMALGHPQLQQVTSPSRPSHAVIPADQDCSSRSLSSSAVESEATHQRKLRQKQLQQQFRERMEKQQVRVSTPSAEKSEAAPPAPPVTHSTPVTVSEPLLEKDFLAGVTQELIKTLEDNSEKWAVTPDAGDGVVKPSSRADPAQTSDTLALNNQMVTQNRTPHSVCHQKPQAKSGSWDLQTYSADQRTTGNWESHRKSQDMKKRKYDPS
rRNA inh HTS = reduced GFP signal of wild-type E. coli, primary screen, bacterial rRNA inhibitor project, GFP/RFP fluorescence, OD600, single point | GFP signal change (wild-type ribosome), % (no concentration beside the values) | AID 720706, 2013 | E. coli WT GFP vs humanized-ribosome RFP mutants, 24 h; active compounds read low; DMSO median 0, no signal -100 | 350,000 tested, 1.6% active;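 active = significant combined selectivity score with lowered wild-type GFP, culture density cut under 30%, mutant RFP and density less affected; inactive = any of these conditions unmet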
Casp6 inh = human caspase-6 inhibitors, primary screen, biochemical, VEID-R110 fluorescence, single point, set 2; P55212; purified caspase-6, Z-VEID-R110 cleavage fluorescence; inhibition, % at 12.5 µM; 350,000 tested, 0.53% active;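 active = mean inhibition across replicates at least about 35%, with every replicate also reaching that limit, limit read from the data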;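 also: 0% = median of neutral control wells and 100% = no fluorescence left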
NSD2 inh = NSD2 histone methyltransferase inhibitors, primary screen, biochemical, AlphaScreen, single concentration, set 2; Histone-lysine N-methyltransferase NSD2 (Homo sapiens), O96028; NSD2 peptide methylation, 120 min; inhibition, % at 12.5 µM; 310,000 tested, 0.54% active; AID 743445, 2014; in the data active = inhibition above about 50%
Alpha artifact = AlphaScreen signal interference with preloaded methylated product, dose response, artefact control for NSD2 inhibitor project, biochemical, cherry-picked samples; shares compounds with NSD2 inh; 1,500 tested, 9.4% active; AID 1053174, 2014; AlphaScreen artifact counterscreen, preloaded methylated H4 peptide; AC35, µM (series often up to 10 µM), for the others: top-dose activity change, negative = signal loss; call rule not given here
An asterisk follows results filed as active; i = inactive; . = no result given.

SMILES | AF4-AF9 inh | RAD52 inh | rRNA inh HTS | Casp6 inh | NSD2 inh | Alpha artifact
CCCN1C[C@@H](C)[C@@H](OC)CN(C)C(=O)c2cc(NC(=O)COC)ccc2OC[C@@H]1C | . | . | 0 | . | . | .
CCN(CC)CCC(=O)c1ccc(F)cc1 | -1 | -9 | 30 | -1 | 59* | 0%
CCCN1CCN(CCCNC(=O)CCn2nc(-c3ccccc3)ccc2=O)CC1 | -5 | -23 | 12 | 0 | 0 | .
CC(=O)Nc1cccc(C(=O)OCc2ccccc2)c1 | . | . | . | . | 57* | -4%
O=c1oc(-c2cccnc2)nc2ccccc12 | . | . | . | . | 1 | .
O=c1[nH]nc(Br)c(=O)n1C(c1ccccc1)c1ccccc1 | -1 | 2 | -63 | 3 | 51* | -5%
COc1ccc(-c2ccc(C3[C@H]4CNC[C@@H]3N4S(=O)(=O)c3cccc(Cl)c3)cc2)cc1 (some centres undefined) | -2 | 34 | -56 | -1 | . | .
COc1ccc(N(C)S(=O)(=O)c2cccc(C(=O)NCC(c3ccco3)N3CCCC3)c2)cc1 (centres undefined) | 1 | -94 | 0 | -1 | 1 | .
O=[N+]([O-])c1ccc(-c2cccnc2)cc1 | -1 | -6 | -12 | -3 | 158* | 0%
O=C(Nc1cc(S(=O)(=O)Nc2ccccc2F)ccc1Cl)c1ccc(F)cc1F | 0 | -7 | -1 | 1 | 89* | -5%
COC(=O)c1ccccc1-c1ccc(C(c2c(C)[nH][nH]c2=O)c2c(C)[nH][nH]c2=O)o1 | -3 | -16 | 15 | 42* | 196* | 1%
Cc1cc(OCC(=O)N(C)Cc2ccccc2)ccc1Br | -2 | -11 | -26 | 3 | -8 | .
O=C(c1ccc(S(=O)(=O)N2CCOCC2)cc1)N(c1ccccc1)C1C=CS(=O)(=O)C1 (centres undefined) | . | . | . | . | 5 | .
CC(=O)N1C2CCCCC2S[C@H]2CCCCC21 (some centres undefined) | . | . | . | . | 57* | 2%
CC(=O)N1CCc2cc(Br)cc(S(=O)(=O)NCCCN(C)Cc3ccccc3)c21 | -1 | -10 | 8 | -18 | 125* | 0%
NC(=O)COC(=O)c1ccc(Cl)c(S(=O)(=O)N2CCN(c3ccc(F)cc3)CC2)c1 | -1 | -16 | -15 | 22 | 52* | -5%
Cc1noc(C)c1NC(=O)N(C)C[C@@H]1Oc2c(NC(=O)C3CCOCC3)cccc2C(=O)N([C@H](C)CO)C[C@@H]1C | -1 | -5 | 1 | -1 | . | .
COc1cccc(-c2ccc(C3[C@@H]4CN(Cc5ccccn5)C[C@H]3N4)cc2)c1 (some centres undefined) | . | . | -6 | . | . | .
O=C(O)C=C1C2CC3CC(C2)CC1C3 | . | . | . | . | 50* | -4%
CC(/C=C1\SC(=S)N(NS(=O)(=O)c2ccc(C)cc2)C1=O)=C\c1ccccc1 | -2 | -8 | -29 | 0 | 73* | -11%
O=C1C(Nc2cccc(O)c2)=C(N2CCCCC2)C(=O)c2ccccc21 | . | . | . | . | 64* | -13%
COc1ccc(N2CCOCC2)c(NC(=O)c2ccc3c(c2)OCO3)c1 | 2 | -6 | -4 | -2 | 53* | -1%
COc1ccc2nc(NC(=O)CS(=O)(=O)c3ccc(C)cc3)sc2c1 | 0 | 3 | -9 | 6 | 69* | -1%
CC1(C)CC(=O)C=C(c2ccc(-c3ccccc3)cc2)C1=O | 0 | -9 | -14 | . | . | .
C[C@H]1CCCCO[C@H](CN(C)Cc2ccc(C(F)(F)F)cc2)[C@@H](C)CN([C@@H](C)CO)C(=O)c2cc(NS(=O)(=O)c3ccccc3)ccc2O1 | 0 | 11 | -3 | -1 | . | .
SMILES | AF4-AF9 inh | RAD52 inh | rRNA inh HTS | Casp6 inh | NSD2 inh | Alpha artifact
CCN(Cc1ccccc1)Cc1c(C)[nH]c2c(C)c(C)ccc2c1=O | . | . | . | . | 56* | -6%
O=c1[nH]c(=O)n(C(c2ccccc2)c2ccccc2)cc1Br | -2 | -8 | -3 | -2 | -4 | .
CCOc1cc2c(C#N)c(N3CCOCC3)nc(N)c2c(N)n1 | . | . | . | . | 70* | 1%
Cc1cc(C)c(NC(=S)N(C)C)cc1C | 0 | -10 | . | 5 | 56* | 2%
CCOC(=O)c1c(NCc2ccccc2)n[nH]c1C | 1 | 0 | 10 | -7 | 9 | .
CN(C)CCNc1ncnc2oc(-c3ccccc3)c(-c3ccccc3)c12 | 16 | 21 | -11 | -10 | 51* | -6%
CCOC(=O)Cc1csc(NC(=S)NC(=O)c2ccc(F)cc2)n1 | . | . | . | . | 0 | .
COCC(=O)N1CC2(C1)[C@@H](c1ccccc1)[C@@H](CO)N2C(=O)c1ccccc1 | -4 | -8 | 4 | -4 | . | .
Cn1c(N)c(C#N)c2c(c1=S)CSC(C)(C)C2 | . | . | . | . | 51* | -2%
CCn1c(O)c(/C=N/n2cnnc2)sc1=S | . | . | . | . | 67* | -3%
COc1cc(NC(=O)c2ccccc2)c(OC)cc1NC(=O)CSc1[nH]c(=O)cc(C)c1C#N | -1 | -9 | -2 | 1 | 130* | -6%
C[C@H]1CN([C@@H](C)CO)C(=O)c2cccc(NS(C)(=O)=O)c2O[C@@H]1CN(C)C(=O)NC1CCCCC1 | 0 | 4 | 0 | 0 | . | .
CC(=O)N(C)C[C@H]1Oc2ccc(N(C)C)cc2C(=O)N(C)C[C@@H]1C | . | . | 1 | . | . | .
C[C@@H]1CCCCO[C@H](CN(C)C(=O)Nc2ccc(C(F)(F)F)cc2)[C@H](C)CN([C@H](C)CO)C(=O)c2cc(N(C)C)ccc2O1 | 17 | 37 | -4 | -3 | . | .
CCC(C)NCCCOc1cc(Cl)ccc1Cl (centres undefined) | . | . | . | . | 52* | -1%
O=C(O)C(c1ccccc1)N1C(=O)/C(=C\c2ccc(O)c(O)c2)SC1=S (centres undefined) | 5 | i | -14 | 35 | 105* | 7.6µM*
Cc1ccc(Cl)c(OCC(=O)Nc2cc(S(=O)(=O)N3CCOCC3)ccc2N2CCCC2)c1 | 2 | -20 | -18 | 1 | 73* | -4%
O=C(CCCCCN1C(=O)C2C3C=CC(C3)C2C1=O)Nc1ccc2ncccc2c1 (centres undefined) | . | . | . | . | 95* | -1%
O=C(C[C@@H]1C=C[C@@H](NS(=O)(=O)c2ccc(F)cc2)[C@H](CO)O1)NCc1ccccc1F | -4 | -10 | 2 | -2 | . | .
C[C@@H]1CN([C@@H](C)CO)C(=O)c2cccc(NS(=O)(=O)c3ccc(Cl)cc3)c2O[C@H]1CN(C)C(=O)Nc1ccc2c(c1)OCO2 | -2 | 8 | -3 | 3 | . | .
